# Source: PubChem
# GluA2 TARP mod: modulators of AMPA receptor GluA2-stargazin complexes; O88602+P19491; HEK293 GluA2+stargazin, membrane potential dye (FDSS), glutamate EC50; hits were called plate by plate, in both directions; calls only at 30 µM; 3.5% of 40,000 active; AID 1259245;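 active = any of four per-well response measures lying three or more SD from its plate-wide compound average, in either direction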
# GIRK2 act: Activators of human GIRK2-containing channels | P48051 | HEK293 GIRK2/NPY4 cells, thallium flux fluorescence | activation (% efficacy), % for hits at 37.5 µM | 34,000 tested, under 10 active;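 active = primary screen hit, no activity in plain HEK293 cells, and in GIRK2-only cells above 5% efficacy rising with concentration; inactive = the rest, including fluorescent compounds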;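 note: efficacy is normalized control-subtracted fluorescence 15 s after thallium addition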
# * marks the source's active call; other numbers are inactive results; i = inactive; · = not tested or not shown; + = active, no number. The entries come from a sample that favours hits as a whole.
SMILES,GluA2 TARP mod,GIRK2 act
COc1cc(OC)cc(C(=O)Nc2nnc(-c3cc(C)n(C)n3)o2)c1,+,i
Cc1cccc(NC(=O)CSc2nc3nc(C)cc(C)c3c(=O)[nH]2)c1,i,·
COc1ccc(C(=O)Nc2cccc(N3CCCCC3=O)c2)c(OC)c1,i,i
CC(C(=O)Nc1ccc(F)c(F)c1F)N1C(=O)c2ccccc2S1(=O)=O (centres undefined),i,·
COCCn1c(SCc2ccc(Cl)cc2)nc2cc(C(=O)NC(C)C)ccc2c1=O,i,i
COc1ccc(OCC(=O)NCCc2ccc(OC)c(OC)c2)cc1,i,i
